Consider 13 molecules from PubChem BioAssay (NCATS).

SMILES strings stand for the structures. Results filed as inconclusive are left out. Calls of active or inactive are those of the source. Peptide text beside a SMILES is read from it.

The assay in a line: qHTS for identification of novel therapeutic agents for treatment of microphthalmiaassociated transcription factor (MiT) renal cell carcinoma (RCC) (AID 1963991). The settings on record: CellTiter-Glo, 48 h; for z-score: stronger effect = lower value. The source says: PI: Marston Linehan Ph.D.
Urologic Oncology Branch, Center for Cancer Research (CCR)
National Cancer Institute (NCI), National Institute of Health (NIH), Bethesda, Maryland
MiT-Renal Cell Carcinoma (RCC) is characterized by genomic translocations involving microphthalmia-associated transcription factor (MiT) family members TFE3, TFEB, or MITF. MiT-RCC represents a specific subtype of sporadic RCC that is predominantly seen in young patients and can present with heterogeneous histological features making diagnosis challenging. Moreover, the disease biology of this aggressive cancer is poorly understood and there is no accepted standard of care therapy for patients with advanced disease. Tumor-derived cell lines have been established from human TFE3-RCC providing useful models for preclinical studies. TFE3-RCC tumor derived cell lines and their tissues of origin were characterized by IHC and gene expression analyses. An unbiased high-throughput drug screen was performed to identify novel therapeutic agents for treatment of MiT-RCC. Potential therapeutic candidates were validated in in vitro and in vivo preclinical studies. Mechanistic assays were conducted to confirm the on-target effects of drugs. The results of a high-throughput small molecule drug screen utilizing three TFE3-RCC tumor-derived cell lines identified five classes of agents with potential pharmacological efficacy, including inhibitors of phosphoinositide-3-kinase (PI3K) and mechanistic target of rapamycin (mTOR), and several additional agents, including the transcription inhibitor Mithramycin A. Upregulation of the cell surface marker GPNMB, a specific MiT transcriptional target, was confirmed in TFE3-RCC and evaluated as a therapeutic target using the GPNMB-targeted antibody-drug conjugate CDX-011. […] The results of the high-throughput drug screen and validation studies in TFE3-RCC tumor-derived cell lines have provided in vitro and in vivo preclinical data supporting the efficacy of the PI3K/mTOR inhibitor.
SEQUENCE No. (e.g., 1, 2, 3, etc.); […] (e.g., Cells, Incubation, Reagent, etc.); VALUE; DESCRIPTION.
1; Cells; 3 uL; white, solid-bottom Grenier assay plate.
2; Compounds; 23 nL; Kalypsis pin-tool (Wako USA).
3; Incubation; 48 hr; 37 C, 5% CO2, 95% humidity.
4; Reagent; 3 uL; CellTiter-Glo reagent (Promega).
5; Incubation; 15 min; room temperature.
6; Detection; Luminescence; ViewLux plate reader (PerkinElmer).
NOTES (numbers refer to Sequence numbers above)
1. Quantitative high-throughput screening (qHTS) of 1912 pharmacologically defined small molecule compounds was conducted on three TFE3-fusion cell lines bearing three different fusion partners (UOK109, UOK124, UOK145). Briefly, 500 cells in complete growth media were plated into white, solid-bottom, 1536-well tissue culture treated plates (Grenier Cat. 789173-F) using a Multidrop Combi cassette dispenser.
2. Twenty-three nanoliter of 1912 pharmacologically defined small molecule compounds of the NCATS Mechanism Interrogation PlatE (MIPE) version 4.0 were added to each assay plate using a Pintool Dispenser (Wako) equipped with 1536 pin head.
3. Plates were covered with stainless steel gasketed lids and incubated for 48 hours at standard cell culture conditions.
4. Viability was assessed by adding 3uL of CellTiter-Glo detection reagent (Promega).
5. Plates were covered with gasket lids and incubated for 15 minutes at room temperature.
6. Luminescence was measured on a ViewLux plate reader (PerkinElmer). Post-screen data processing used DMSO controls as 100% viability and empty wells as 0% viability and dose response curve fitting was done for all 11 concentrations for each compound.
A general note: qHTS replaces the single test concentration by a dilution series.

Where [1] appears, read: TFE3-RCC UOK109 viability, measured here: UOK109 Z-AUC.
Where [2] appears, read: TFE3-RCC viability, measured here: UOK124 Z-AUC.
Where [3] appears, read: TFE3-RCC viability, measured here: UOK145 Z-AUC.
Potency means the concentration at half of the fitted maximal effect.

As to `CCN(CC)CCOc1ccc(Nc2ncc3cc(-c4c(Cl)cccc4Cl)c(=O)n(C)c3n2)cc1`, the Potency (TFE3-RCC UOK109 viability, active = Z-AUC below -0.8 in all three lines) is 11.8 nM (active). For the same molecule, the z-score reads like this: under setting [1], -2.53; under setting [2], -3.17; under setting [3], -2.04.
On to `O=c1oc2cc(O)ccc2s1`, for which the z-score is, setting by setting: under setting [1], 0.879; under setting [2], 0.455; under setting [3], 1.32.
For `CC(C)c1ccc2oc3nc(N)c(C(=O)O)cc3c(=O)c2c1` the same measures were 0.102, 0.464 and 0.404.
Taken in the same sequence, the figures for `c1cnc2cc3c(cc2n1)C1CNCC3C1` were -0.0233, 0.674 and 0.454.
For `Cc1ncc([N+](=O)[O-])n1CC(C)O` (stereo not given) the same measures were 1.59, 0.687 and 1.68.
As to `CC1=C(C(=O)O)N2C(=O)[C@@H](NC(=O)[C@H](N)C3=CCC=CC3)[C@H]2SC1`, the z-score stood at 1.56 under setting [1], 0.465 under setting [2] and 0.657 under setting [3].
Regarding `COC(=O)[C@H](Cc1ccccc1)NC(=O)[C@@H](N)CC(=O)O` (H-Asp-Phe-OMe), the z-score reads like this: under setting [1], 0.591; under setting [2], 0.672; under setting [3], 0.618.
For `N=C(N)c1ccc2cc(OC(=O)c3ccc(N=C(N)N)cc3)ccc2c1` the same measures were 0.107, -0.0134 and 0.0541.
On to `C[Se]CCC(N)C(=O)O` (stereo not given), for which the z-score under setting [1] stood at 1.47, the z-score under setting [2] turned out to be 0.35 and the z-score under setting [3] was 0.0936.
With `Oc1ccc(OCc2ccccc2)cc1`, the z-score came out at 1.11 under setting [1], 0.685 under setting [2] and 1.26 under setting [3].
For the molecule `Nc1cccc2c1CN(C1CCC(=O)NC1=O)C2=O` (stereo not given), the z-score was determined as 0.87 under setting [1], 1.94 under setting [2] and 0.731 under setting [3].
Consider `O=C(O)CCNC(=O)c1ccc(N=Nc2ccc(O)c(C(=O)O)c2)cc1`, for which the z-score by setting is: under setting [1], 1.03; under setting [2], 0.51; under setting [3], 0.488.
Taken in the same sequence, the figures for `Nc1ccn([C@@H]2O[C@H](CO)[C@@H](O)C2O)c(=O)n1` (stereo not given in full) were 0.798, 0.809 and 0.948.
